Screening results deposited in PubChem by several laboratories.
DUSP3 inh: inhibitors of human VHR1 phosphatase (DUSP3) | 290,000 compounds, 0.52% hits | inhibition, % at 13.3 µM | P51452 | AID 1654 | recombinant VHR phosphatase, pNPP absorbance; in the data active = inhibition above about 50%
Target sequence (P51452 whole entry, looked up): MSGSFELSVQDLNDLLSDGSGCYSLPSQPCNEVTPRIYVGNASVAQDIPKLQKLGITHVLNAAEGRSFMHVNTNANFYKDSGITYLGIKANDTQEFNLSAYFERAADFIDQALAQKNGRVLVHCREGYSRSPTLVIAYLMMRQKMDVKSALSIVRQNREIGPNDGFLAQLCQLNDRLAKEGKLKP
Sa RN4220 lethal: kills Staphylococcus aureus RN4220; AID 1259311; 330,000 compounds, 0.33% hits; S. aureus RN4220 growth, OD600, 16 h; inhibition, % (test concentration not listed); in the data active = inhibition above about 85%;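 note: plate controls were untreated cells for no effect and reference antibiotic for full effect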
ugtP null kill: compounds lethal to S. aureus RN4220 ugtP deletion mutant; 330,000 compounds, 0.54% hits; growth inhibition, % (test concentration not listed); OD600 growth, 16 h; in the data active = growth inhibition above about 68%;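 note: plate controls were untreated wells for no effect and antibiotic for full effect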
SARS 3CLpro inh: SARS-CoV 3CLpro protease inhibition; P0C6X7; 290,000 compounds, 0.14% hits; recombinant SARS-CoV 3CLpro, quenched FRET peptide cleavage; inhibition, % at 6 µM; in the data active = inhibition above about 12%
BJeLR lethal: BJeLR cell viability loss; BJeLR (HRASV12) viability, CellTiter-Glo ATP luminescence, 48 h; inhibition, % (concentration not given with the values); 300,000 compounds, 0.17% hits; AID 1554; in the data active = inhibition above about 50%
PrPC TRFRET: reduces human prion protein on the cell surface; P04156; AID 720596; 370,000 compounds, 0.43% hits; inhibition, % at 13.8 µM; cell surface PrPC, TR-FRET read-out; in the data active = inhibition above about 24%; note: 0% = median of the test wells and 100% = reference compound wells
The depositor's hits bear a star; . = no result given. Rows were chosen to be rich in hits. Some 1.4% of all compounds tested hit in one or more screens of this group.

SMILES	DUSP3 inh	Sa RN4220 lethal	ugtP null kill	SARS 3CLpro inh	BJeLR lethal	PrPC TRFRET
Cc1cc(C(=O)Nc2cccc3c2OC(CN(C)S(C)(=O)=O)C(C)CN(C(C)CO)C3=O)n(C)n1 (centres undefined)	.	9.6	0.6	.	.	.
CCOC(=O)C1C2COc3ccccc3C2N2C(=O)CN(CC3CCCO3)C(=O)[C@@]12C (some centres undefined)	.	5.1	10.5	.	.	.
CC(C)(C)c1ccc2c(c1)OC(C(=O)NN=Cc1ccc(-c3cccc(C(=O)O)c3)o1)CO2 (centres undefined)	.	9.5	14.1	.	.	.
Cc1ccc(-n2nnc3c(=O)n(Cc4cc(C)ccc4C)cnc32)cc1	51.6*	-1.6	7.5	2.9	2.1	0.6
COc1ccc(C2C3C(=O)N(C(C)(C)C)C(=O)C3[C@]3(Cc4ccc(Cl)cc4)C(=O)N(c4cccc(F)c4)C(=O)N23)cc1 (some centres undefined)	.	7.2	-5.0	.	.	.
CC(C)c1onc(C(=O)N2CCN(C(c3ccccc3)c3ccccc3)CC2)c1[N+](=O)[O-]	22.6	-3.0	0.7	3.4	91.0*	1.5
CCOC(=O)O[C@]1(C(=O)COC(=O)CC)CCC2C3CCC4=CC(=O)C=C[C@]4(C)C3C(O)C[C@@]21C (some centres undefined)	.	10.0	2.4	.	.	.
O=C(N/N=C/c1ccc([N+](=O)[O-])o1)c1cc(-c2ccc(-c3ccccc3)cc2)nc2ccccc12	33.9	.	.	8.7	47.2	-6.2
CCCCC1CNC(=S)N1CCCC (centres undefined)	.	2.9	-3.6	.	.	.
CNCC(CC1CCCCC1)NCC(CO)NCC1(c2ccccc2)CC1 (centres undefined)	.	1.9	-3.0	.	.	.
Cc1ccc(S(=O)(=O)c2nc(S(C)(=O)=O)sc2N2CCCCCC2)cc1	-22.8	3.8	13.1	1.4	3.4	1.5
CC(C)(Cc1ccccc1)[N+]([O-])=Cc1ccc(C(F)(F)F)cc1	.	-1.0	-8.7	.	.	.
COc1ccccc1C1=CC(=O)CC(c2ccc(Cl)cc2)C1 (centres undefined)	.	-0.8	1.3	.	.	.
CCCOc1ccc(C(=O)ON=C(CC)c2ccc(C)cc2)cc1	.	-2.1	93.3*	.	.	.
COc1cccc(-c2noc(CCC(=O)NCCc3ccccc3)n2)c1	58.2*	-2.8	-0.5	3.1	4.6	-5.8
O=[N+]([O-])c1cc(CN2CCN(c3cccc(C(F)(F)F)c3)CC2)c2cccnc2c1O	-4.6	61.4	86.4*	-1.5	7.7	-12.8
S=C(Nc1cccc(Cl)c1)Nc1cccc2cnccc12	50.8*	-10.7	-27.5	1.3	.	.
COC(=O)C(CCSC)NC(=O)NC1CCN(Cc2ccccc2)CC1 (centres undefined)	.	7.0	0.8	.	.	.
O=C(c1nnsc1S(=O)c1ccc(Cl)cc1)N1CCOCC1 (centres undefined)	6.9	95.4*	100.5*	7.0	-4.0	9.7
O=C(NCc1ccccc1)c1cc(-c2ccncc2)nc2ccccc12	52.6*	-0.7	3.2	-4.3	3.9	-16.6
O=C(NC(=S)Nc1ccccc1Br)C1CC1	9.6	4.7	10.3	0.8	10.0	0.3
CC(CCc1oc2ccc(Cl)cc2c1-c1ccc(C)o1)=NO	.	-2.9	87.0*	.	.	.
COc1cccc(NC(=O)NNS(=O)(=O)c2ccc(OC)cc2OC)c1	50.2*	2.5	4.6	-2.2	1.7	6.8
COCCn1nnnc1CN(CCc1ccccc1)Cc1cc2cc(OC)ccc2[nH]c1=O	.	7.7	8.3	-1.6	-1.5	-3.9
C=CCN1C(=O)C(=C2Sc3ccccc3N2C)SC1=Nc1c(C)n[nH]c1C	.	-2.8	-4.6	.	.	.
SMILES	DUSP3 inh	Sa RN4220 lethal	ugtP null kill	SARS 3CLpro inh	BJeLR lethal	PrPC TRFRET
CC1CCN(S(=O)(=O)c2ccc(S(=O)(=O)N3CCCN(Cc4ccccc4)C3)cc2)CC1	.	.	.	1.9	.	.
CCc1cc(-c2n[nH]c(C)c2Oc2ccc(C(C)C)cc2)c(O)cc1O	28.3	86.4*	98.9*	8.7	-6.2	-1.6
CCN1CCN(CCCNC(=O)c2ccc(NC(=O)C3=CSCCO3)cc2)CC1	52.5*	-4.3	-10.1	0.8	-0.2	-2.0
C#CCOCCOCCOCCNc1nc(N2CCN(C(=O)C(Cc3ccc(O)cc3)n3cc(C(N)CC(C)C)nn3)CC2)nc(N2CCN(C(=O)C(CCCCN)n3cc(C(N)C(C)CC)nn3)CC2)n1 (centres undefined)	.	1.3	2.0	.	.	.
O=C(/C=C/c1cc(Br)ccc1O)c1ccco1	3.8	90.8*	92.4*	-2.0	-4.4	-8.1
O=C(Nc1cccc([N+](=O)[O-])c1)c1ccc2ccccc2c1O	18.6	86.1*	86.2*	0.8	24.3	7.2
CC(NC(=O)c1nc[nH]c1C(=O)NC(Cc1ccccc1)C(=O)OC(C)(C)C)C(=O)OC(C)(C)C (centres undefined)	.	5.4	-17.6	.	.	.
COc1ccc2oc(=O)c(C(=O)NC3CCCCCC3)cc2c1	50.2*	-3.2	5.2	-1.8	-1.9	0.7
N=c1c2c(-c3ccccc3)c(-c3ccccc3)n(Cc3ccco3)c2ncn1CCO	17.7	-0.4	84.7*	4.2	-4.7	-11.8
COC(=O)c1sccc1NC(=O)C1CCCCC1C(=O)O (centres undefined)	4.8	3.4	5.1	-1.5	2.7	37.1*
Cc1ccc(Nc2nc(-c3c(C)nc4ncccn34)cs2)cc1	10.2	2.6	-17.8	0.7	43.9	-11.5
O=C(NC(=S)Nc1ccc(Oc2ccc(Cl)cc2)cc1)c1ccccc1	35.1	-15.5	85.8*	1.1	5.7	0.5
C=CCC(CC(=O)NCCO)C(=O)NC(COC(=O)C(CC=C)Cc1ccc(F)cc1)Cc1c[nH]c2ccccc12 (centres undefined)	.	6.9	0.1	.	.	.
Oc1c(C(Nc2nc3ccccc3s2)c2ccco2)ccc2cccnc12 (centres undefined)	-12.4	22.6	-13.7	-3.4	-3.7	24.8*
O=C1C=C(c2ccc(OC(F)(F)F)cc2)CC(c2ccc(Cl)cc2)C1 (centres undefined)	.	-10.0	18.9	.	.	.
CCC1=C(OC(=O)N(CC)CC)N2C(=O)OC(=NCCOC)[C@]2(Cc2ccccc2)C2C1=CCC1C(=O)NC(=O)C12 (some centres undefined)	.	11.4	-0.9	.	.	.
CN(C)C1C(=O)C(C(N)=O)=C(O)[C@@]2(O)C(=O)C3=C(O)c4c(O)ccc(Cl)c4C(O)C3CC12 (some centres undefined)	.	100.2*	99.3*	.	.	.
CCOC(=O)c1sc(NC(=O)c2cccnc2)c(C#N)c1C	7.1	73.8	84.7*	-0.7	10.0	1.9
COc1ccc(-c2nc3oc4cc(OC)ccc4c(=O)c3c(=O)n2Cc2ccco2)cc1	-22.1	27.5	97.9*	-5.4	6.5	-1.9
CCN1C(=O)C2C(c3ccc(C)cc3)N3C(=O)N(c4cccc(Cl)c4)C(=O)[C@@]3(CC)C2C1=O (some centres undefined)	.	3.6	3.1	.	.	.
NS(=O)(=O)c1ccc(NC(=S)NC(=O)c2ccc3c(c2)OCO3)cc1	14.4	3.9	11.7	5.0	-2.3	12.2
CC(C)CC(NC(=O)c1[nH]cnc1C(=O)NC(C)c1ccccc1)C(=O)OC(C)(C)C (centres undefined)	.	6.4	5.8	.	.	.
N#C/C(=C\c1ccc(-c2ccccc2)o1)C(=O)Nn1cnnc1	56.7*	3.0	2.6	2.8	-7.9	-14.5
